# From PubChem BioAssay (NCI)
# This is part of a sample that, as a whole, favours compounds with a hit. Of some 83,000 tested, about 20% had one in any assay.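 A percent growth of 40 corresponds to 60% growth inhibition; 0 means no net growth; -100 means all cells died. Active threshold: below 10.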 Calls of active or inactive are those of the source.
# Tested on: MDA-MB-468 breast
# Test: NCI-60 one-dose screen, 48 h (100 = growth as untreated, 0 = no growth, -100 = all killed)
# Details: 10 µM unless noted
row,SMILES,growth
1,CC1CCC(n2cnc3c(Cl)ncnc32)O1 (stereo not drawn),96.3% (inactive)
2,N#CC1=C(N)Oc2nc[nH]c(=O)c2C1c1cccs1 (stereo not drawn),99.3% (inactive)
3,COc1c(O)cc2c(c1CC=C(C)C)OC(=O)c1c(cc(O)c(CC=C(C)C)c1O)O2,27.9% (inactive)
